Results from the supplement of paper PMC11732987, “Enantioselective OTUD7B fragment discovery through chemoproteomics screening and high-throughput optimisation” (Communications Chemistry, 2025).

Key:
Test in all cases: log2 ratio of Biotin-Ahx-Ub-VS probe labelling (fragment/DMSO); higher = less target engagement (more negative = stronger competition), active = hit call of the paper (q ≤ 0.05, log2 ratio ≤ -1)
Conditions in all cases: compound concentration: 200 uM; treatment time: 3 h
[1] = target: USP34 (UniProt Q70CQ2)
Sequence of USP34 (Q70CQ2 whole entry, the tested form may be a part): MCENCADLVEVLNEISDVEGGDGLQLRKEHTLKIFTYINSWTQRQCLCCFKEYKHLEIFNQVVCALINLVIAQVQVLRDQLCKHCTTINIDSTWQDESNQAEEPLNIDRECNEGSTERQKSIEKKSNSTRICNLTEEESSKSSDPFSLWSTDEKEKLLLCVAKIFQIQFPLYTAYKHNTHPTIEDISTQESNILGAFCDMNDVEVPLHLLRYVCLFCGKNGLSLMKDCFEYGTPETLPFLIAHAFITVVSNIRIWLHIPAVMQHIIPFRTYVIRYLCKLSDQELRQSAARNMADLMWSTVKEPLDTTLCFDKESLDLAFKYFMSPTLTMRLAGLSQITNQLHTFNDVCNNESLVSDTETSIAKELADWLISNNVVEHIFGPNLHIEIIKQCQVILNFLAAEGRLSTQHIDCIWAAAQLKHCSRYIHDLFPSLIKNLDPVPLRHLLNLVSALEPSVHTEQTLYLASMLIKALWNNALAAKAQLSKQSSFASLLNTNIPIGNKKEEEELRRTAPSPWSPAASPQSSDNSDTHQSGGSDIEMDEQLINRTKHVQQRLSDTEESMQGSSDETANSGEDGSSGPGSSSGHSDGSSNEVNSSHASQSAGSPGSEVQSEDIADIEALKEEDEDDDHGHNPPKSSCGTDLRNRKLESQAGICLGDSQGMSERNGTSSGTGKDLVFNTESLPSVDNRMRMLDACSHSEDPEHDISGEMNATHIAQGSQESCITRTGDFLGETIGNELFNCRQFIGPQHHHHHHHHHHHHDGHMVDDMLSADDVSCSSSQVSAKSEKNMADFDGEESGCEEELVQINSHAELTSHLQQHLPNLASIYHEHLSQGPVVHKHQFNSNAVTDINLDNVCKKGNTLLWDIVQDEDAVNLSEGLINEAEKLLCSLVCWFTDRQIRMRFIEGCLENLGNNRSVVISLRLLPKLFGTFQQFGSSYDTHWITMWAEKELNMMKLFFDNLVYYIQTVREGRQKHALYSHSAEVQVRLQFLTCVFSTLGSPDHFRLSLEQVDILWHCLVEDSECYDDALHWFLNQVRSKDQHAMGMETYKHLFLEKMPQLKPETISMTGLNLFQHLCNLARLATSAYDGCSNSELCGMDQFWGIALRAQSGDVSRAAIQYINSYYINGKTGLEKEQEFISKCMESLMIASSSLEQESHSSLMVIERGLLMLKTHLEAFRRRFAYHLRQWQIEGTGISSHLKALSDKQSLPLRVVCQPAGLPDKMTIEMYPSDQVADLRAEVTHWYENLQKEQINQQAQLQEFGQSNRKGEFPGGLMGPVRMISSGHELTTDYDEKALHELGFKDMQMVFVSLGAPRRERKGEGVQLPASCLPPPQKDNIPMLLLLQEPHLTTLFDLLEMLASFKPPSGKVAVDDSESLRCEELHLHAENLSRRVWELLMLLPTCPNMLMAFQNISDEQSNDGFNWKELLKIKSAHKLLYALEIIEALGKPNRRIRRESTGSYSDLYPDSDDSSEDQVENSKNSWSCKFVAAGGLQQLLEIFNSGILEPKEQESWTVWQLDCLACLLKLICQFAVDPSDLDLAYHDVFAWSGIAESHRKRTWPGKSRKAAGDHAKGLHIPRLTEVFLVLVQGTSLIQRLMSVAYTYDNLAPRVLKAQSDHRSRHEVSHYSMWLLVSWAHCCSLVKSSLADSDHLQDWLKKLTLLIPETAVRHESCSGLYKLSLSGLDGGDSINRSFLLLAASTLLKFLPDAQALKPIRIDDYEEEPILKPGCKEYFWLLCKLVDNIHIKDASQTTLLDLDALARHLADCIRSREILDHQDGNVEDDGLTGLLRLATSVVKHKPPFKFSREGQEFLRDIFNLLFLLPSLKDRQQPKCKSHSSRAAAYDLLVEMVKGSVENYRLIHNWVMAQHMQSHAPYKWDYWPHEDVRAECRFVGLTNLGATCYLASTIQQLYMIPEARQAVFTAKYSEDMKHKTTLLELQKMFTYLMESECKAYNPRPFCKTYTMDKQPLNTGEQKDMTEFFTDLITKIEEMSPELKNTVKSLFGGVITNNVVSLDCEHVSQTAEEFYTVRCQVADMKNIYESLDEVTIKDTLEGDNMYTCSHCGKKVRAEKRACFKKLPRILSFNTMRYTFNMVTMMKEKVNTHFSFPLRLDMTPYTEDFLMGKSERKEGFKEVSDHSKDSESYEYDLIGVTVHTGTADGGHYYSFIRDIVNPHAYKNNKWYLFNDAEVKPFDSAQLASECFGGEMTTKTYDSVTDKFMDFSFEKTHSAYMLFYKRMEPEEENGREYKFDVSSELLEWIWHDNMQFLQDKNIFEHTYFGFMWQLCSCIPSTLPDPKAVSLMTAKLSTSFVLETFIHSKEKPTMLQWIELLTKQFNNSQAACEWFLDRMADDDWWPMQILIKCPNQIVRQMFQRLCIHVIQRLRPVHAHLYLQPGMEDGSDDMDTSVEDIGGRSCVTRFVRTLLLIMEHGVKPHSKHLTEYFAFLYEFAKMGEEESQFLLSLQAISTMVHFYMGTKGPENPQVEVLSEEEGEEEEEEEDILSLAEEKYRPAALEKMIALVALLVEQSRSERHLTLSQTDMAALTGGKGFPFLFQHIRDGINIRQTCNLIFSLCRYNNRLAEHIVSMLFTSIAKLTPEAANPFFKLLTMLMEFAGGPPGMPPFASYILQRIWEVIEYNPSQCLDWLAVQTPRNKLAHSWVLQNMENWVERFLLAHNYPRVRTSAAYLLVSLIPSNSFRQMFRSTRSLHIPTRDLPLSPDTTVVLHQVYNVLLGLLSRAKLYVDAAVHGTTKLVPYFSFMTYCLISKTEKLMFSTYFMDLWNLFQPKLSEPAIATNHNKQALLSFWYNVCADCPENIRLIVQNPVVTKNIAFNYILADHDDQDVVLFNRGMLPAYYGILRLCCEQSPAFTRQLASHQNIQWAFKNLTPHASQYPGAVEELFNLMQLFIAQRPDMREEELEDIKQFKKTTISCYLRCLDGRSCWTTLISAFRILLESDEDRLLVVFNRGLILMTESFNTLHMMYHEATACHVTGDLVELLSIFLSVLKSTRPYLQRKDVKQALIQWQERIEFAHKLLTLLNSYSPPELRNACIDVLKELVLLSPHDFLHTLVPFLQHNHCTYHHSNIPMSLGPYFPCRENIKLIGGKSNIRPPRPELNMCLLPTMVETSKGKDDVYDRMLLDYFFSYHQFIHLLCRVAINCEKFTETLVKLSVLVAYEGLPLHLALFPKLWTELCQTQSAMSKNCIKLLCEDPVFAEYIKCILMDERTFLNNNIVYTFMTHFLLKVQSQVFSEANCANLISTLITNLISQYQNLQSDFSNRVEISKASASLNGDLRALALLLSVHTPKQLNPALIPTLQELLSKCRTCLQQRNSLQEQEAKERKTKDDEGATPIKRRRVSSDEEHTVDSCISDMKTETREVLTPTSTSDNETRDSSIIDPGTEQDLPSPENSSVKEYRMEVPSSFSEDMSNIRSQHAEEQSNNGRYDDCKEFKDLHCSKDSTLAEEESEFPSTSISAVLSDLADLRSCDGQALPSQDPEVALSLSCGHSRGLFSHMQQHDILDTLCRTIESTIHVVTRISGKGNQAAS
Method in brief: (§1)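 Triplicate samples of HEK293T lysate, 495 µg each, received fragment at 200 µM or vehicle for 3 h, followed by Biotin-Ahx-Ub-VS (0.5 µM final) for 1 h. After NeutrAvidin enrichment of labelled DUBs and LysC/trypsin digestion, peptides were run by diaPASEF LC-MS/MS. The values are average log2 fragment/vehicle ratios from global-median-normalised Spectronaut label-free quantities, tested by unpaired t-test on proteins having ≥2 unique peptides.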

[2] = target: T1, USP36 (UniProt Q9P275)
T1 sequence (whole entry): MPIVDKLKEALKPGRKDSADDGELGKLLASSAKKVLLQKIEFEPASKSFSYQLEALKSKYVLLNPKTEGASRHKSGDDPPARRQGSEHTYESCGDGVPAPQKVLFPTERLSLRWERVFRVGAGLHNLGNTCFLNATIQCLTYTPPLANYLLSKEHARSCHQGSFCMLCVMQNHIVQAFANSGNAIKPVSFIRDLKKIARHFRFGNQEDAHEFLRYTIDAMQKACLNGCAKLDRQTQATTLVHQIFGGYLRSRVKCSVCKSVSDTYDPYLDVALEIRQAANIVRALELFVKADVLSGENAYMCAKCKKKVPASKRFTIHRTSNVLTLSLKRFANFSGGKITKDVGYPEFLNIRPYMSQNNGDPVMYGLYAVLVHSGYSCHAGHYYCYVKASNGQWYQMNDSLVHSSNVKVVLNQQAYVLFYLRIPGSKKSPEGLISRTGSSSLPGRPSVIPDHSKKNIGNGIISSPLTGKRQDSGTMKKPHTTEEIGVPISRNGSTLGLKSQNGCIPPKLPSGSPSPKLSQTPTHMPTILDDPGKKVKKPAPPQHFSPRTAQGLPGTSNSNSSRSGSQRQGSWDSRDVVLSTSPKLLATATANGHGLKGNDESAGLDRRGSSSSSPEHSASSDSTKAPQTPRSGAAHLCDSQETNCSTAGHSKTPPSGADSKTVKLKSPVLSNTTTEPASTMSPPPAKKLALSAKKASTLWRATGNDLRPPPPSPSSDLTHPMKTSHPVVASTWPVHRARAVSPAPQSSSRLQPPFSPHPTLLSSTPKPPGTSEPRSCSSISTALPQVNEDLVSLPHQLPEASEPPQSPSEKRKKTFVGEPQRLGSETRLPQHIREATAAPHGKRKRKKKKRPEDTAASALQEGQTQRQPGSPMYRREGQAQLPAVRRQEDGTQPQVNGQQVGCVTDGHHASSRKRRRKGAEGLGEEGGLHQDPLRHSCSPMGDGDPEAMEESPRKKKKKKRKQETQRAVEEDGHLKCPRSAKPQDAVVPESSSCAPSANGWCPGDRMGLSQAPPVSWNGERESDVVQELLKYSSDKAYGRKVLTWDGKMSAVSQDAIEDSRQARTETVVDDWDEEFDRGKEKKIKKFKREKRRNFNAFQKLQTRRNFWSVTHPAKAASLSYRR
Method in brief: as §1

[3] = target: T2, USP38 (UniProt Q8NB14)
T2 sequence (whole entry): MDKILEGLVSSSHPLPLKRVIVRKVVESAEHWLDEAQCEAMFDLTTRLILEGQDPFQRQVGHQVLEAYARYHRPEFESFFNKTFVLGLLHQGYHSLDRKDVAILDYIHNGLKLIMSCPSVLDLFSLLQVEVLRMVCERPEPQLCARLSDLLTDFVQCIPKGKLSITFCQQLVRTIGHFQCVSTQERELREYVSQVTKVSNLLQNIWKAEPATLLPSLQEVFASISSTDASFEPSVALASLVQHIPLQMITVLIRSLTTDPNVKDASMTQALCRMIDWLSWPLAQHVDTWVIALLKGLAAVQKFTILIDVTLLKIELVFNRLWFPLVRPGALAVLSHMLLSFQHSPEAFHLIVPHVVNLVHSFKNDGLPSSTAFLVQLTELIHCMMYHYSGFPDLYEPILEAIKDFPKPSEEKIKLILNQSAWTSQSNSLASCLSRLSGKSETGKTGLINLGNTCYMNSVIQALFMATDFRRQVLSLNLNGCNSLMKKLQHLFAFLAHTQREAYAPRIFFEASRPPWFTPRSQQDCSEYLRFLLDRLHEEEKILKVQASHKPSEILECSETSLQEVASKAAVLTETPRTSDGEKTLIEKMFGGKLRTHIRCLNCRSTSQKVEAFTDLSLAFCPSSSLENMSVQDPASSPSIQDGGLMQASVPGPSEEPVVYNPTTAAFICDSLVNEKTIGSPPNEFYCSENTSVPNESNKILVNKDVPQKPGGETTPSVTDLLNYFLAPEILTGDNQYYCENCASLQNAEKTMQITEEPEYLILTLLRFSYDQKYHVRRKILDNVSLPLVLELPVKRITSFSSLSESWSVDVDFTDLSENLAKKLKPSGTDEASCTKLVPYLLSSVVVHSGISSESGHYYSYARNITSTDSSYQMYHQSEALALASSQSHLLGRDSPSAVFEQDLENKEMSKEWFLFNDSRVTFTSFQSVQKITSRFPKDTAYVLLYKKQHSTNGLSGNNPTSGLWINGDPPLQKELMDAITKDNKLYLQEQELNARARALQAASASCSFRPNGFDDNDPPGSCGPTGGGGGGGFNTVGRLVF
Method in brief: as §1

[4] = target: T3, USP39 (UniProt Q53GS9)
T3 sequence (whole entry): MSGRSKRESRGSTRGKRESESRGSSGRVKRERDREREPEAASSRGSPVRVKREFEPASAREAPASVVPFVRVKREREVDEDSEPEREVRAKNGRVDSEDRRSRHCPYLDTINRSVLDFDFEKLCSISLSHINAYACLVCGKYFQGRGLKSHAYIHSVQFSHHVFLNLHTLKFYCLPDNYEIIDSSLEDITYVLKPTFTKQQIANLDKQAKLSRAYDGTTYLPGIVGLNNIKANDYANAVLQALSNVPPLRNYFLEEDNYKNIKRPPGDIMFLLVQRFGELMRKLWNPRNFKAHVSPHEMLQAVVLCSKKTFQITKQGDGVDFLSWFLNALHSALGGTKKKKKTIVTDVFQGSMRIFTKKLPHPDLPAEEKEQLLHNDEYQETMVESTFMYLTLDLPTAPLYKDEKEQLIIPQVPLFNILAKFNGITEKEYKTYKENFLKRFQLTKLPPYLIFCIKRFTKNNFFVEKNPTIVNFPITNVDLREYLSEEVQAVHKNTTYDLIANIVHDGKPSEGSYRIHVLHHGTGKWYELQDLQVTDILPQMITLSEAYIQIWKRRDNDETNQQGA
Method in brief: as §1

[5] = target: T4, USP4 (UniProt Q13107)
T4 sequence (whole entry): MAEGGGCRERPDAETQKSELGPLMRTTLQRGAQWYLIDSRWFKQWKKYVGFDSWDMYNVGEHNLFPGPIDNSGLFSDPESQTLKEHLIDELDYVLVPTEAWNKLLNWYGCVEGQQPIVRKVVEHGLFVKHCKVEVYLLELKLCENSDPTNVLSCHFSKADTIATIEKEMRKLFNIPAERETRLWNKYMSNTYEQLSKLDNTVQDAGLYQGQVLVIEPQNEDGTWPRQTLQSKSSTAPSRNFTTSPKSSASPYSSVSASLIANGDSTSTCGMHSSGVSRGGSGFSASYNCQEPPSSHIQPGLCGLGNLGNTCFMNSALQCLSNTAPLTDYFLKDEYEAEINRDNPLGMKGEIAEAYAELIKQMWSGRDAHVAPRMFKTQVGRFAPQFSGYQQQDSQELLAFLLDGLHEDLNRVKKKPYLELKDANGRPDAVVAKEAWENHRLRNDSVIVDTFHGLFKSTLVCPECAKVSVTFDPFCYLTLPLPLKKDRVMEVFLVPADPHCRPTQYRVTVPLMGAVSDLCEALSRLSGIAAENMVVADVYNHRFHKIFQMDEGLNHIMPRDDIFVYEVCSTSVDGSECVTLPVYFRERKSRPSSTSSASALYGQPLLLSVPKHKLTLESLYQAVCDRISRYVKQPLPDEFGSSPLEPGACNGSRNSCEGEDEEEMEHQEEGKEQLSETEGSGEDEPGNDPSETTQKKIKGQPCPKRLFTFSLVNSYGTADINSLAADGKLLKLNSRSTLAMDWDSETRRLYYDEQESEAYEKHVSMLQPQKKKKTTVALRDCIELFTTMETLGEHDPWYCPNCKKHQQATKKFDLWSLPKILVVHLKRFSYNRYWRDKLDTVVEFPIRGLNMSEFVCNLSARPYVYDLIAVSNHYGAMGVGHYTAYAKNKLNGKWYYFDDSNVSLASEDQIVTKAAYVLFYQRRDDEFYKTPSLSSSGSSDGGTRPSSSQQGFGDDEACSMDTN
Method in brief: as §1

Measured: log2 ratio of Biotin-Ahx-Ub-VS probe labelling

Cc1ncsc1CCNC(=O)CCl
inactive: [1] 0.121 | [2] -0.151 | [3] 0.14 | [4] -0.101 | [5] 0.244
